The full list was thinned out, with hits kept by preference.
ST2 inh – inhibitors of human ST2 (IL1RL1) binding to IL-33, primary screen, biochemical, AlphaLISA; 78,000 tested, 2.3% active; inhibition, % for hits at 17 µM; Interleukin-1 receptor-like 1 (Homo sapiens), Q01638; AlphaLISA ST2-Fc/biotin-IL-33 interaction, 1 h; in the data active means inhibition above about 30%
Target sequence (Q01638 whole entry, looked up): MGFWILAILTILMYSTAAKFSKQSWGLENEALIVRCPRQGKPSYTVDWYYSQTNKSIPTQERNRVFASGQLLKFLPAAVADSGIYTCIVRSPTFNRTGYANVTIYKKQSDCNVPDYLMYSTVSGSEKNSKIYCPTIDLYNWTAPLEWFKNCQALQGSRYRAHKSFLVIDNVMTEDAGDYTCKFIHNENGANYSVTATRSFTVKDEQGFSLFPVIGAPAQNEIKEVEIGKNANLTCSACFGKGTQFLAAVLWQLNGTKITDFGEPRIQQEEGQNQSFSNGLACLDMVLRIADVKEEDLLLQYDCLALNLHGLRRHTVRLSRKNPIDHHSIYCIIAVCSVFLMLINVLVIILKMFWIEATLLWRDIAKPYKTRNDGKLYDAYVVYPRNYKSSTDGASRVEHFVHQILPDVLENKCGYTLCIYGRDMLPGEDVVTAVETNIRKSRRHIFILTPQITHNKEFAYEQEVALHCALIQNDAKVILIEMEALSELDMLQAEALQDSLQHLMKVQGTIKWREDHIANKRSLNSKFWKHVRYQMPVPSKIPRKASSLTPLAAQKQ
Numbers stand for hits; - = inactive; ! = a repeat was not active.

SMILES | ST2 inh
CC(C)c1ccc(C(=O)Nc2ccccc2C(N)=O)cc1 | -
COc1ccc(CC2(CCC(=O)N3CCN(c4cccc(C)c4C)CC3)CCC(=O)N2)cc1OC (stereo not drawn) | -
Cc1ccc2nc(-c3cccc(N=Cc4cccc([N+](=O)[O-])c4O)c3)oc2c1 | -
O=C(NCCCN1CCCCCC1)c1cc2cc3ccc(Cl)cc3nc2o1 | 44.0%!
Nc1n[nH]c(-c2cccc([N+](=O)[O-])c2)n1 | -
COc1ccc(C2SCCN2S(=O)(=O)c2ccc(Cl)c(Cl)c2)cc1OC (stereo not drawn) | -
CCc1nc(NC(=O)NCc2ccc(C)o2)nn1C | -
CC1=NN(c2nc(-c3ccccc3)cs2)C(=O)C1C(c1ccccc1)C(C#N)C(N)=O (stereo not drawn) | -
COc1cccc(Cn2c(CNC(=O)c3ccc(OC)c(OC)c3)nc3cccnc32)c1 | -
Nc1cccc(C(=O)N(Cc2ccccc2)CC2CC2)c1 | -
CS(=O)(=O)c1nc(-c2ccc(Cl)cc2)cc(C(F)(F)F)n1 | -
COc1ccc(N=Cc2ccc(Br)c([N+](=O)[O-])c2)cc1 | 38.0%
COc1cc(-c2ccc(NC(=O)c3ccco3)c(OC)c2)ccc1NC(=O)c1ccco1 | 31%
O=C(NCc1ccccc1)C(Cc1ccccc1)N1C(=O)c2ccccc2C1=O (stereo not drawn) | -
COc1ccc2nc3oc(C(=O)Nc4ccc(OC)c(Cl)c4)cc3cc2c1 | 37%
Nc1ccc(CCc2nc3ccc(N)cc3[nH]2)cc1 | -
CCOc1ccc(NC(=O)c2cccc([N+](=O)[O-])c2)cc1 | -
O=[N+]([O-])c1ccc(-c2nc(NC3CCCCC3)c3ccccc3n2)cc1 | -
CC1=NN(c2cccc(Cl)c2)C(=O)/C1=C\c1ccc(-c2ccc(C(=O)O)c(Cl)c2)o1 | -
CC(C)Cc1cc(C(=O)N2CCCC2c2ccccn2)no1 (stereo not drawn) | -
CC(C)CCNC(=O)C1c2c(n(C)c3ccccc23)SCC(=O)N1c1ccc(F)cc1F (stereo not drawn) | -
O=C(O)C1C2C=CC(O2)C1C(=O)Nc1ccc2c(c1)OCO2 (stereo not drawn) | 31.0%
COc1ccc(CNC(=O)c2cc3c(=O)n4ccccc4nc3n2C)cc1 | -
Cc1cc(C)n(-c2n[nH]c(=O)c3ccccc23)n1 | -
Cn1c(CNc2ccccc2)cc(=O)n(C)c1=O | -
SMILES | ST2 inh
CCOc1ccc(N=c2scc(-c3ccc(C)cc3)n2C)cc1 | 43.0%
COc1cc(/C=c2\sc3nc(-c4cccnc4)nn3c2=O)ccc1OCCC(C)C | -
Cc1cc(C(=O)Nc2cccnc2)ccc1[N+](=O)[O-] | -
CCc1cc(C(C)NCc2cn[nH]c2-c2ccc(F)cc2)on1 (stereo not drawn) | -
O=c1c2ccccc2nc(/C=C/c2ccccc2)n1Cc1ccccc1 | -
CCCOc1ccc(C(=O)Nc2ccc(N3CCCC3)cc2)cc1 | -
C=CCO[C@@H]1CCN2C(=O)[C@@H]3C[C@@H](OCC4CC4)CN3C(=O)[C@@H]2C1 | -
Cc1ccc2c(Cl)c(C(=O)Nc3ccccc3C(N)=O)sc2c1 | -
COc1ccc(NS(=O)(=O)c2ccccc2)cc1 | -
N#C/C(=C\Nc1ccc(S(N)(=O)=O)cc1)c1nc(-c2ccc(Cl)cc2)cs1 | -
COc1ccc(/C=C2\SC(N3CCCCC3)=NC2=O)cc1OC | -
O=C(NCCC(c1ccccc1)c1ccccc1)C1CC12CCN(C(=O)c1ccc[n+]([O-])c1)CC2 (stereo not drawn) | 34%
Cc1ccc2nc(-c3ccc(N=Cc4ccc5c(c4)OCO5)cc3O)oc2c1 | 32%
CN(CC(=O)Nc1ccc(C(=O)O)cc1)S(=O)(=O)c1ccccc1 | -
CCOc1ccc(S(=O)(=O)N=C2C=CC(=O)c3ccccc32)cc1 | 49.0%
CC(=O)c1c(C)oc2ccc(N(C(=O)c3ccccc3)S(=O)(=O)c3ccc(C)cc3)cc12 | -
O=C(Nc1ccc(N2CCCC2)cc1)c1ccc(F)cc1 | 57.0%
Cc1nccn1-c1c2c(c(C#N)c3nc4ccccc4n13)CCC2 | -
Cc1nnc(NC(=O)Nc2ccccc2)s1 | -
Cc1ccc(CNS(=O)(=O)c2ccc(Br)s2)cc1 | -
CCN(Cc1ccccc1)Cc1ccc(N(C)C)cc1 | 36%
Cc1cc2ncn(C(=O)c3cccs3)c2cc1C | -
Cc1ccc(CN2CC34C=CC(O3)C(C(=O)NCc3ccc(F)cc3)C4C2=O)cc1 (stereo not drawn) | -
O=C(NC(NCc1cccnc1)C(Cl)(Cl)Cl)c1ccccc1[N+](=O)[O-] (stereo not drawn) | -
O=C(CN1C(=O)/C(=C\c2cccc(Cl)c2)Sc2ccccc21)NCCN1CCCCCC1 | 43%
SMILES | ST2 inh
COc1ccc(N=c2oc3ccccc3cc2C(=O)Nc2ccc(C)cc2)cc1 | -
O=C(CCc1ccccc1)Nc1c[nH]c(=O)[nH]c1=O | -
CCCCNC(=O)c1oc2ccc(S(=O)(=O)N3CCOCC3)cc2c1C | -
O=C(NCCCc1nc2ccccc2o1)c1scc2c1OCCO2 | -
COc1ccc(/C=C2\N=C(c3ccccc3C)OC2=O)cc1 | -
COc1ccc(C(=O)N2CCCCC2)cc1[N+](=O)[O-] | -
CC(O)=Cc1nc2ccccc2nc1C=C(C)O | 38%
Cc1ccccc1-c1cc(N2CCN(S(=O)(=O)c3cnn(C(F)F)c3C)CC2)ncn1 | -
COc1cc(/C=C2\C(=O)N(c3cccc(Cl)c3)N=C2C)cc(OC)c1OC | -
CCOCCCNC(=O)c1cc2cc3cc(OC)ccc3nc2o1 | -
CC(=O)Nc1ccc(NC(=O)c2cc(I)ccc2Cl)cc1 | -
Cc1ccc(C2=N/C(=C\c3ccccc3)C(=O)O2)cc1[N+](=O)[O-] | -
Cc1ccc2ccc(C(Nc3ccccn3)c3ccc(N(C)C)cc3)c(O)c2n1 (stereo not drawn) | 41.0%
COc1ccccc1CNC(=O)C1c2cc(OC)c(OC)cc2C(=O)N(C)C1c1ccccc1F (stereo not drawn) | -
N#CSc1ccc(NC2(c3ccccc3)C(=O)c3ccccc3C2=O)cc1 | 34.0%
CC(C)NC(=O)NCC1CCCN(Cc2ccccc2F)C1 (stereo not drawn) | -
CCOc1cc(Br)cc(C=O)c1O | -
CC(=O)c1ccc(C(=O)Nc2ccc(N3CCOCC3)cc2)cc1 | -
CCN(CC)CCNC(=O)c1ccc2c(c1)NC(=O)CS2 | -
CC(C)c1nccc(CN2CC[C@H](CO)[C@H](O)C2)n1 | -
CCNc1ncc(C(=O)N2C[C@@H]3C4CCC(CC4)[C@@H]3C2)cn1 | -
N/C(=N/OC(=O)N1c2ccccc2Sc2ccccc21)c1ccccc1 | 50.0%
CC(C)Cn1c(CN2CCCC2c2ccccn2)cnc1S(C)(=O)=O (stereo not drawn) | -
CC(C)(O)c1ccc2c(c1)C(O)CC1C(C)(C(=O)O)CCCC21C (stereo not drawn) | -
CC1=C[C@@H](CNC(=O)c2ccco2)[C@H](C(C)C)C[C@H]1CC(=O)NCc1ccccn1 | -
SMILES | ST2 inh
COc1ccc(/C=C(\C#N)c2nc3ccccc3[nH]2)c(OC)c1 | -
Cc1cc(CNC(=O)c2cnn(-c3nccc(-c4cc(C)sc4C)n3)c2C)on1 | 30%
CCC(Sc1nc2ccccc2c2nc3ccccc3n12)C(=O)NCCCOC (stereo not drawn) | -
CCCn1cnc2c(cnn2-c2ccc(F)cc2)c1=O | -
CN(Cc1ccccc1)Cc1ccccc1 | -
Cc1[nH]c(=O)[nH]c(=O)c1S(=O)(=O)Nc1ccccc1F | -
CC(C)(C)CC(=O)Nc1ccc([N+](=O)[O-])cc1 | -
C=C1c2cc(OCC)ccc2NC(=O)N1c1ccccc1 | -
